Measured values published in PubChem BioAssay (NCI).
About 79,000 compounds went through this panel and 15% of them were active in at least one assay; those are over-represented in the sample as a whole. No stated cut-off is given here; in the data, active means growth inhibition above about 70%; inactive means the rest.

Experiments:
[1] = NCI Yeast Anticancer Drug Screen. Data for the rad50 strain (AID 155);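 further: 0% = growth of vehicle-only cultures of the same strain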; conditions: S. cerevisiae rad50 strain growth inhibition; at 50.0 µM; stronger effect = higher value
Procedure, shortened: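 Inhibition values express reduced yeast growth in compound-treated cultures relative to vehicle-treated controls.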

[2] = NCI Yeast Anticancer Drug Screen. Data for the mec2-1 strain (AID 157); conditions: S. cerevisiae mec2-1 strain, at 50.0 µM, stronger effect = higher value
Procedure, shortened: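 Yeast mec2-1 mutant treated with compound. Readout: growth inhibition vs vehicle controls.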

[3] = NCI Yeast Anticancer Drug Screen. Data for the sgs1 mgt1 strain (AID 161);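 further: 0% = growth of cultures given vehicle only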; conditions: S. cerevisiae sgs1 mgt1 strain, at 50.0 µM, stronger effect = higher value
Procedure, shortened: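 Genetically altered yeast, compound exposure, growth inhibition relative to vehicle.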

[4] = NCI Yeast Anticancer Drug Screen. Data for the cln2 rad14 strain (AID 165);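 further: 0% = growth equal to vehicle treated cultures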; conditions: S. cerevisiae cln2 rad14 strain, at 50.0 µM, stronger effect = higher value
Procedure, shortened: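 cln2 rad14 yeast strain; compound exposure; growth inhibition read vs vehicle controls.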

[5] = NCI Yeast Anticancer Drug Screen. Data for the bub3 strain (AID 167); conditions: S. cerevisiae bub3 mutant strain, at 50.0 µM, stronger effect = higher value
Procedure, shortened: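 Steps: expose the mutant yeast strain to compound; grow alongside vehicle-treated cultures; measure growth; express inhibition against the vehicle cultures.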

[6] = NCI Yeast Anticancer Drug Screen. Data for the mlh1 rad18 strain (AID 175); conditions: S. cerevisiae mlh1 rad18 strain growth inhibition; at 50.0 µM; stronger effect = higher value
Procedure, shortened: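 Yeast w/ defined DNA-repair lesions; compound exposure; growth vs vehicle controls → % inhibition.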

Measured: growth inhibition

C[n+]1cccc(C(=O)O)c1-c1ccccc1
inactive: [1] 20.4% | [2] 5.9% | [3] 5.85% | [4] -39.5% | [5] 4.55% | [6] 10.3%

COC1=C(c2c[nH]c3ccc(CC=C(C)C)cc23)C(=O)C(OC)=C(c2c[nH]c3ccc(CC=C(C)C)cc23)C1=O
inactive: [1] 30.5% | [2] 6.5% | [3] 13.6% | [4] 19.4% | [5] -1.1% | [6] 29.6%

COc1cc(/C=C/C(=O)Oc2ccccc2)ccc1C(=O)O/C=C/c1ccccc1
inactive: [1] 3.65% | [2] -4.7% | [3] 1.85% | [4] 21.4% | [5] -5.15% | [6] 13.5%

CNCC1OC(OC)C2OC(C)(C)OC12 (configuration not stated)
inactive: [1] -5.05% | [2] 5.1% | [3] 8.15% | [4] -25.5% | [5] -21.1% | [6] 5.05%

CCOC(=O)CC(=O)C(=O)NNC1=NCCN1
inactive: [1] 7.15% | [2] 11.6% | [3] 23.6% | [4] 2.45% | [5] 13.3% | [6] 15.2%

CC(C)C1(C(C)C)OCC(CO)O1 (configuration not stated)
inactive: [1] 9.55% | [2] -7.75% | [3] -7.85% | [4] -60.2% | [5] 16.4% | [6] -9.3%

O=S(NOCc1ccccc1)c1ccccc1 (configuration not stated)
inactive: [1] 13.3% | [2] 24.2% | [3] 3.95% | [4] -31.8% | [5] -6% | [6] 9.75%

CCSCN1CCN(CSCC)CC1
inactive: [1] 1.35% | [2] 1.15% | [3] 3.5% | [4] 27.5% | [5] -11.9% | [6] -5.05%

O=C(O)/C(=C\c1ccncc1)c1cccc2ccccc12
inactive: [1] 0.85% | [2] -12% | [3] -37.4% | [4] -24.9% | [5] -32% | [6] -9.65%

CCOP(=O)(OCC)/C(C#N)=C/c1cnc(-c2ccccc2)[nH]1
inactive: [1] -38% | [2] -4.85% | [3] -32.8% | [4] 16.1% | [5] 13.4% | [6] -34%

COC1OC(COC(c2ccccc2)(c2ccccc2)c2ccccc2)C2SC12 (configuration not stated)
inactive: [1] 23.9% | [2] 10% | [3] -1.05% | [4] 14.2% | [5] 4.8% | [6] 17.6%

O=C1CCC(=O)N1CC1CC2CCC1C2 (configuration not stated)
inactive: [1] 40% | [2] 4.15% | [3] 22.2% | [4] 23.8% | [5] 4.4% | [6] 36%

CCC(=O)Oc1ccc(C(C)(C)C)cc1
inactive: [1] -5.85% | [2] -3.75% | [3] 1.95% | [4] -2.25% | [5] 11.1% | [6] 1.1%

C/C=C/C=C/CC
inactive: [1] 8.75% | [2] -12.3% | [3] -5.4% | [4] 16.2% | [5] 16.9% | [6] -22.6%

COC(=O)/C(N=Nc1cccc(C)c1)=C(\C)O
inactive: [1] 8.65% | [2] 5.65% | [3] 5.3% | [4] 19.9% | [5] 9.8% | [6] -2.7%

CC1=CC=CC(C)(C)C(=O)C1=O
inactive: [1] -31.4% | [2] -13.2% | [3] -12.8% | [4] -18.9% | [5] -21.5% | [6] -15.4%

Clc1cccc2[nH]ccc12
inactive: [1] -6.1% | [2] -3.1% | [3] -23.9% | [4] -10.2% | [5] -11.3% | [6] -3.9%

O=C(O)c1cccc(Br)c1
inactive: [1] 4.85% | [2] -19.1% | [3] -8.4% | [4] -38.2% | [5] -5.7% | [6] -5.5%

COC(=O)CC(=O)/C(=C/C(C/C=C(\C(=O)CC(=O)OC)C(=O)OC)OC)C(=O)OC (configuration not stated)
inactive: [1] 40.1% | [2] 22.8% | [3] 8.9% | [4] 18.8% | [5] 3.85% | [6] 32.3%

CCN(CC)CCSCCSCCN(CC)CC
inactive: [1] -24.7% | [2] -1.55% | [3] -3.05% | [4] -39% | [5] 8.65% | [6] -10.3%

O=C(O)/C=N\Nc1nc2ccccc2[nH]1
inactive: [1] -1.85% | [2] -5.95% | [3] 1.9% | [4] -11.1% | [5] -8.05% | [6] 6.8%

COC1C(OC(N)=O)C(O)C(Oc2ccc3c(O)c(NC(=O)c4ccc(O)c(CC=C(C)C)c4)c(=O)oc3c2C)OC1(C)C (configuration not stated)
inactive: [1] 7.2% | [2] -23.4% | [3] 1.7% | [4] -6.1% | [5] 9.1% | [6] 26.4%

O=C(O)c1ccc(CS(=O)c2ccccc2)c([N+](=O)[O-])c1 (configuration not stated)
inactive: [1] 8.2% | [2] -0.7% | [3] -1.45% | [4] 14.4% | [5] -4.9% | [6] 24.7%

COC(=O)/C(=N/NC(C)(C)C)C(C(=O)OC)C(=O)C(=O)Nc1nc2ccc([N+](=O)[O-])cc2s1 (configuration not stated)
inactive: [1] 33.1% | [2] 8.15% | [3] -22.9% | [4] -10.4% | [5] 0.1% | [6] 27.4%

C[N+](C)(C)CCC(=O)N1C/C(=C\c2ccccc2)C(=O)/C(=C/c2ccccc2)C1
inactive: [1] -35.6% | [2] -15.2% | [3] -34.1% | [4] 8.75% | [5] -15.7% | [6] -34.8%

Cc1nc(Cl)nc2c1C(=O)Nc1ccccc1N2
inactive: [1] 27.2% | [2] 14.4% | [3] 0% | [4] 2.95% | [5] 28.1% | [6] 15.9%

Oc1ccc(O)c(-c2ccccc2)c1
inactive: [1] 61.5% | [2] 36.2% | [3] 53.2% | [4] 51% | [5] 33.6% | [6] 44%

COC(=O)/C(=N\O)C(C(=O)C=C(C)C)C(=O)C(=O)Nc1ccccc1C (configuration not stated)
inactive: [1] -5.8% | [2] -21.6% | [3] -8.35% | [4] 7.4% | [5] -14.1% | [6] -18.1%

CC1=C(C(=O)OCCc2ccc([N+](=O)[O-])cc2)C(c2cccc([N+](=O)[O-])c2)C(C(=O)OC(C)C)=C(C)N1 (configuration not stated)
inactive: [1] 0.15% | [2] -6.95% | [3] 12.8% | [4] 0.45% | [5] 16.1% | [6] -30.9%

N#CNS(=O)(=O)c1ccccc1
inactive: [1] 8.3% | [2] -5.6% | [3] 22.6% | [4] 14% | [5] 12.2% | [6] 17.6%

COc1ccccc1NC(=O)NCCCCCCNC(=O)Nc1ccccc1OC
inactive: [1] -25.6% | [2] -2.55% | [3] 2.1% | [4] -39.9% | [5] 0.85% | [6] 13.4%

Cc1ccc(OC(=O)c2cc([N+](=O)[O-])cc([N+](=O)[O-])c2)cc1
inactive: [1] 4.4% | [2] -0.5% | [3] 13.3% | [4] -12.8% | [5] 2% | [6] -0.7%

OC(c1cccc(Cl)c1)C(Cl)Cl (configuration not stated)
inactive: [1] -2.55% | [2] -9.45% | [3] -22% | [4] -4.15% | [5] -14.5% | [6] 1.95%

CC1OC(c2ccccc2Cl)OC1C (configuration not stated)
inactive: [1] 1% | [2] -2.75% | [3] -9.7% | [4] -8.5% | [5] -3.05% | [6] -11.7%

O=C(/C=N/O)Nc1ccccc1
inactive: [1] 10.8% | [2] 7.25% | [3] -0.15% | [4] 7.9% | [5] 7.25% | [6] -9.35%

CCOC(=O)C(=CN1CCCc2ccccc21)C(=O)OCC
inactive: [1] 5.05% | [2] -17.1% | [3] 13.6% | [4] -35% | [5] 5.4% | [6] -6.15%

Cc1ccc(S(=O)(=O)N/N=C/c2cc([N+](=O)[O-])ccc2O)cc1
inactive: [1] 5% | [2] 3.4% | [3] 10.1% | [4] 14.8% | [5] 9.5% | [6] 28.9%

O=[N+]([O-])c1cccc2c1ccc1nonc12
inactive: [1] 17.2% | [2] -5.15% | [3] 2.55% | [4] -52.1% | [5] -15.8% | [6] 20.5%

CCCC(=O)OCCc1ccccc1
inactive: [1] 12.8% | [2] 10.3% | [3] 16.4% | [4] -65.5% | [5] 5.1% | [6] -26%

COc1ccc(C(=O)c2cc(S(=O)(=O)O)c(OC)cc2O)c(O)c1
inactive: [1] -32.8% | [2] -35.4% | [3] -31.2% | [4] -1.6% | [5] -13.4% | [6] -21.9%

CCOC(=O)Nc1ccc([N+](=O)[O-])c2c1C(=O)c1ccccc1-2
inactive: [1] -9.55% | [2] 2.9% | [3] -8.6% | [4] -10.7% | [5] -21.6% | [6] -19.5%

CC(=O)Nc1c(F)cc(F)cc1[N+](=O)[O-]
inactive: [1] -28.4% | [2] -3.4% | [3] -12.4% | [4] -16.8% | [5] -18.8% | [6] 10.3%
